The values that follow come from PubChem BioAssay.

A short description of assay [1]: resazurin metabolic signal in HepG2 cells – cell-based, resazurin fluorescence, 24 h, PK04 Diversity Set, profiling panel (AID 1172). Further: test concentration not given here. To be noted: HepG2 viability, higher = more signal.
The nature of assay [2]: budding yeast growth changes without added modifier – OD600, strain BY4716, 24 h, basal condition, primary screen (AID 1173). The settings on record: S. cerevisiae BY4716 growth, OD600, 24 h; higher = more signal, called active from +8 up or from −8 down.
Assay [3] is described as follows: viability profiling in MM1S myeloma cells – cell-based, resazurin fluorescence, basal, 24 h, PK04 Diversity Set, profiling panel (AID 1174).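 Further: MM1S multiple myeloma cell line; test concentration not given here.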 To be noted: higher = more signal, called active from +8 up or from −8 down. A general note: Alamar Blue is a resazurin reagent that responds to reducing activity.
In assay [4] the target is Dihydroorotate dehydrogenase (quinone), mitochondrial (Plasmodium falciparum (isolate 3D7)) (UniProt Q08210). Nature of the assay: inhibition of P. falciparum DHODH – biochemical, C-terminal His tag, absorbance 600 nm, primary screen (AID 1175).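 Further: recombinant parasite enzyme with a five histidine tag at its C terminus; test concentration not given here.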 The settings on record: PfDHODH enzyme, DCIP absorbance 600 nm; higher = more signal, called active from +8 up or from −8 down.
Assay [5] can be described thus: inhibition of PAO1 biofilm formation – strain PAO1, LB-PBS medium, absorbance 600 nm, primary screen (AID 1176). Further: test concentration not given here. The settings on record: P. aeruginosa PAO1 growth/biofilm, A600, 12 h; higher = more signal.
A short description of assay [6]: growth modulation of vineyard yeast isolate – strain RM11-1a, OD600, basal, 24 h, primary screen (AID 1177).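 Further: cultures grown under basal conditions with no added stressor; test concentration not given here.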 To be noted: S. cerevisiae RM11-1a growth, OD600, 24 h; higher = more signal, called active from +8 up or from −8 down.
A short description of assay [7]: growth of efflux-deficient E. coli DRC39 – strain DRC39, OD650, 24 h, E. coli filamentation inducers, primary screen (AID 1178).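 Further: growth measured as culture turbidity by optical density at 650 nm; test concentration not given here.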 The settings on record: E. coli DRC39 acrAB, higher = more signal, called active from +8 up or from −8 down.
Assay [8] in a line: growth of efflux-deficient E. coli DRC39 – strain DRC39, OD650, 48 h, E. coli filamentation inducers, primary screen (AID 1179).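 Further: screen aims at cell division blockers that make cells filament.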 To be noted: E. coli DRC39 delta-acrAB growth, higher = more signal, called active from +8 up or from −8 down.
Assay [9] can be described thus: viability profiling in RPMI8226 myeloma cells – cell-based, resazurin fluorescence, basal, 24 h, PK04 Diversity Set, profiling panel (AID 1180).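 Further: RPMI8826 multiple myeloma cell line at 5000 cells per well; test concentration not given here.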 The settings on record: higher = more signal.
In assay [10] the target is E3 ubiquitin-protein ligase XIAP (Homo sapiens) (UniProt P98170). Nature of the assay: small molecules binding XIAP protein – biophysical, small-molecule microarray, fluorescence 635 nm, primary screen (AID 1181).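 Further: score merges 667 nm emission and signal to noise over triplicate slides.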 The settings on record: higher = more signal.

Activity calls are given as the source filed them. Unless noted, how the calls were made is not given here.

Chain of E3 ubiquitin-protein ligase XIAP (Homo sapiens) (P98170 whole entry, looked up): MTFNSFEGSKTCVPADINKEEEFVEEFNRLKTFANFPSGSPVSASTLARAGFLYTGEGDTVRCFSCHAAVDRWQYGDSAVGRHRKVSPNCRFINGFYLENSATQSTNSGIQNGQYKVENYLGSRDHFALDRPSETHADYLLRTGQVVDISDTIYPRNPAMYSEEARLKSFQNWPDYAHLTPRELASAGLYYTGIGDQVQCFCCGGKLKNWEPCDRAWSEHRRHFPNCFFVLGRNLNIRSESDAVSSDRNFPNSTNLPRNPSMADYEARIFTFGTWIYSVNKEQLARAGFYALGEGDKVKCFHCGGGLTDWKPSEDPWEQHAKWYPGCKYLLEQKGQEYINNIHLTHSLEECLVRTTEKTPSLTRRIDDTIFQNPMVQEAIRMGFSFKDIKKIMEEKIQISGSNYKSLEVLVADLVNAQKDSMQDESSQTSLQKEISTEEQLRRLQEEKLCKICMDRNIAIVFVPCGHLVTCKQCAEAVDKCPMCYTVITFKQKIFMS
Chain of Dihydroorotate dehydrogenase (quinone), mitochondrial (Plasmodium falciparum (isolate 3D7)) (Q08210 whole entry, looked up): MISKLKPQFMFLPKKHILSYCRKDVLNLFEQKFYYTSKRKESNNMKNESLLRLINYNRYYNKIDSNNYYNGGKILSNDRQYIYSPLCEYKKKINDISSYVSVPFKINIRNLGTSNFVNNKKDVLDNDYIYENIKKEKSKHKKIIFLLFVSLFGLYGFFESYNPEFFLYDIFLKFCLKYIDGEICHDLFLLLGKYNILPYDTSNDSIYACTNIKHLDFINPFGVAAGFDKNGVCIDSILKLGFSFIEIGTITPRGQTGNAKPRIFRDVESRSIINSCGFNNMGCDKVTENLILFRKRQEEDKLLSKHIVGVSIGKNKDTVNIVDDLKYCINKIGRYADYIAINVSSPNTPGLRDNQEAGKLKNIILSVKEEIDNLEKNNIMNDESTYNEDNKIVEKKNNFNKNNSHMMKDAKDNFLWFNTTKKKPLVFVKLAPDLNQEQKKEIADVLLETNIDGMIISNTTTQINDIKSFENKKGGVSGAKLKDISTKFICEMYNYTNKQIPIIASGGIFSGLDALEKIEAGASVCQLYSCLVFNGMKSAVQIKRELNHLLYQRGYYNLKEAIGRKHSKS

With `C=C(C(=O)CC[C@@H](OC(=O)c1ccccc1-c1ccccc1C(=O)O)c1ccc(CO)o1)C(C)C`, the z-score in assay [1] was -0.31; in assay [2], -0.317 (inactive); in assay [3] it was 0.114 (inactive); in [5], 1.63 (inactive); in assay [6], 0.0083 (inactive); in assay [7], 0.159 (inactive). Moreover, the z-score in [8] was -0.171 (inactive); in assay [9], 0.16. Further, the composite z-score in [4] is -2.18 (inactive); in [10], -0.282.

With `CCCCCCc1nc(Cc2cc(OC)c(OC)c(OC)c2)c(C)c2c1[Si](C(C)C)(C(C)C)OC2`, the z-score in assay [1] is -0.422; in assay [2], -0.944 (inactive); in [3] it was 0.328 (inactive); in [5] it was 0.055 (inactive); in [6] it was -0.599 (inactive); in assay [7] it was 1.4 (inactive). For the same molecule, the z-score in assay [8] is 0.707 (inactive); in assay [9], 0.556. In addition, the results for the composite z-score in [4] and in assay [10] were -3.29 (inactive) and 0.146, respectively.

As for `COC(=O)[C@@]1(Cc2ccc(F)cc2)[C@H]2c3cc(C(=O)N(C)C)n(Cc4ccc(C(F)(F)F)nc4)c3C[C@H]2CN1C(=O)c1ccccc1`, the z-score was -0.575 in assay [1]; 0.512 (inactive) in assay [2]; -1.04 (inactive) in [3]; -0.359 (inactive) in assay [5]; 0.337 (inactive) in assay [6]; -0.532 (inactive) in assay [7]. Besides, the z-score is -0.171 (inactive) in [8] and -0.912 in assay [9]. Also, the composite z-score in assay [4] was 0.0058 (inactive); in assay [10], 0.109.

Take `CC(C)C[C@@H]1NC(=O)[C@@H]2C[C@H](C(=O)NCCCCCCNC(=O)CS)[C@H](c3ccc(O)cc3)N2C1=O`: the z-score in assay [1] is 0.0799; in assay [2], -0.295 (inactive); in assay [3], -0.471 (inactive); in assay [5] it was 1.97 (inactive); in assay [6], 0.199 (inactive); in assay [7] it was 0.306 (inactive). The z-score in assay [8] is -0.874 (inactive); in [9], -0.898. For the same molecule, the composite z-score in assay [4] is -0.283 (inactive); in assay [10], 0.291.

Take `COc1ccc(CCNC(=O)[C@@]2(C)c3ccccc3C(=O)N(Cc3ccc(OC(F)(F)F)cc3)[C@H]2c2ccc(CO)cc2)cc1`: the z-score in assay [1] is 1.4; in assay [2], -0.553 (inactive); in assay [3] it was 0.979 (inactive); in [5] it was 1.05 (inactive); in assay [6], 0.362 (inactive); in assay [7], 0.0466 (inactive). The z-score in [8] is -0.657 (inactive); in assay [9] it was 1.3. Also, the composite z-score in assay [4] was -0.0074 (inactive); in assay [10], -0.031.

Consider `COCCOC(=O)N1C(=O)[C@@]2(c3cc(C#CCNC(N)=O)ccc31)[C@H](c1ccc(O)cc1)N1[C@H](c3ccccc3)[C@H](c3ccccc3)OC(=O)[C@H]1[C@@H]2C(=O)N1CCc2cc(OC)c(OC)cc2C1`, for which the z-score was -0.328 in [1]; 1.66 (inactive) in assay [2]; -0.202 (inactive) in assay [3]; 0.902 (inactive) in assay [5]; 2.24 (inactive) in assay [6]; -0.0681 (inactive) in [7]. The results for the z-score in [8] and in assay [9] were -0.119 (inactive) and -0.242, respectively. The composite z-score is 1.38 (inactive) in assay [4] and 0.171 in assay [10].

With `CC[C@@H]1C=C(C(=O)O)[C@H](c2cccc(Cl)c2)N1S(=O)(=O)c1ccc(C)cc1`, the z-score in [1] was -0.722; in assay [2] it was -0.423 (inactive); in assay [3], -0.869 (inactive); in [5] it was -0.184 (inactive); in assay [6], -0.285 (inactive); in assay [7], -0.647 (inactive). Further, the figures for the z-score in [8] and in assay [9] were -0.55 (inactive) and -1.89, respectively. The results for the composite z-score in [4] and in [10] were -0.831 (inactive) and 1.12, respectively.

As to `COC(=O)c1c2oc(c1C(=O)OC)C(=O)N[C@H](Cc1ccccc1)Cn1cc(nn1)C1(CCCCC1)NC(=O)N[C@H](CO)CC2`, the z-score in assay [1] is 0.483; in assay [2], -2.6 (inactive); in assay [3], 0.247 (inactive); in assay [5], 0.772 (inactive); in [6], 0.0801 (inactive); in [7], -0.051 (inactive). The z-score in [8] was 0.565 (inactive); in [9], 0.245. In addition, the composite z-score was -0.174 (inactive) in [4] and -0.113 in assay [10].

On to `C=C(CCCC)/C(=C/C[C@@H](OC(C)=O)c1ccc(OCCO)cc1)c1cc(C(=O)OC)ccc1OC`, for which the z-score in [1] was 0.353; in [2], -0.107 (inactive); in [3], -1.36 (inactive); in assay [5], 0.862 (inactive); in assay [6] it was -0.319 (inactive); in assay [7], 0.173 (inactive). Further, the z-score in [8] is 0.107 (inactive); in assay [9] it was -0.808. The composite z-score in assay [4] is -2.64 (inactive); in [10], -0.0274.

Consider `O=C1O[C@H](c2ccccc2)[C@H](c2ccccc2)N2[C@H]1[C@@H](C(=O)O)[C@]1(C(=O)Nc3ccc(C#CC4(O)CCCCCC4)cc31)[C@H]2c1ccccc1OCCO`, for which the z-score in assay [1] is 1.15; in [2], -1.72 (inactive); in [3], -0.65 (inactive); in [5], -0.645 (inactive); in assay [6], 3.22 (inactive); in assay [7], 0.703 (inactive). For the same molecule, the z-score is 0.732 (inactive) in assay [8] and 0.305 in assay [9]. Besides, the composite z-score in assay [4] is -2.25 (inactive); in assay [10], -0.0666.

Take `O=C(N1CCOCC1)[C@]1(CCS(=O)(=O)c2ccccc2)N=C(c2ccc(OCCCO)cc2)O[C@@H]1c1ccccc1`: the z-score is 0.945 in assay [1]; 1.14 (inactive) in assay [2]; 0.564 (inactive) in assay [3]; -0.981 (inactive) in [5]; 2.17 (inactive) in assay [6]; 2.71 (inactive) in assay [7]. The z-score in assay [8] is 0.546 (inactive); in assay [9] it was 0.413. The results for the composite z-score in [4] and in [10] were 2.06 (inactive) and 0.0379, respectively.

With `C=CCOC(=O)[C@H]1[C@@H]2C(=O)O[C@@H](c3ccccc3)[C@@H](c3ccccc3)N2[C@@H](c2ccc(OCCOC(=O)[C@@H]3C[C@@H]4C(=O)N[C@@H](Cc5ccccc5)C(=O)N4[C@@H]3c3ccc(O)cc3)cc2)[C@]12C(=O)Nc1ccc(I)cc12`, the z-score was -0.654 in assay [1]; 2.3 (inactive) in assay [2]; -1.06 (inactive) in assay [3]; 2.75 (inactive) in assay [5]; 2.92 (inactive) in [6]; -0.588 (inactive) in assay [7]. Further, the results for the z-score in assay [8] and in assay [9] were -0.508 (inactive) and -0.721, respectively. Further, the composite z-score in [4] is 0.684 (inactive); in assay [10], 0.349.
